From PubChem BioAssay AID1211 (NMMLSC, 2008)
Active and inactive are the calls of the source. How the calls were made is not given here.

Target: Estrogen receptor (Homo sapiens) (UniProt P03372)
Assay: ERalpha ligand binders by competition, primary screen, cell-based, Cos7 ERalpha-GFP, flow cytometry (AID 1211);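 further: 0% = DMSO vehicle wells and 100% = no E2-Alexa633 signal left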
Conditions: fluorescent ligand competition, stronger effect = higher value

Sequence of Estrogen receptor (Homo sapiens) (P03372 whole entry, looked up): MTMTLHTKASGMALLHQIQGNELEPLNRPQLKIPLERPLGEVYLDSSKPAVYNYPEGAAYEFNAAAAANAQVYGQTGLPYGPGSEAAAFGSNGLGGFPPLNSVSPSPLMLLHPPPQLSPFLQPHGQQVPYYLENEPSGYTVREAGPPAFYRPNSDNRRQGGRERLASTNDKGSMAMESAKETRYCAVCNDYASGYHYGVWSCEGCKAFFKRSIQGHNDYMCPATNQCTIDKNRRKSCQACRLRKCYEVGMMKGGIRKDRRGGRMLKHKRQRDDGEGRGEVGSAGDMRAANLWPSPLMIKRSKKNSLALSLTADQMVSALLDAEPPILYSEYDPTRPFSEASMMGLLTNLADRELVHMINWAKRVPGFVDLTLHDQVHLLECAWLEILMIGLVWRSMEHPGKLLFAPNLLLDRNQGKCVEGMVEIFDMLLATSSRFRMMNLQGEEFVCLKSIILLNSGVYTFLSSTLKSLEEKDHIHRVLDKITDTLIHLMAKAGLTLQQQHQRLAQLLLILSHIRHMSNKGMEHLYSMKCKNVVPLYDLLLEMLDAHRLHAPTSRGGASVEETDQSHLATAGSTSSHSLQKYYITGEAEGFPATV

CCOc1cc(N2CCOCC2)c(OCC)cc1NC(=O)c1cc(-c2ccco2)nc2ccccc12
inhibition of ligand binding (at 10 µM): 24% (inactive) | inhibition of ligand binding (binding inhibition, at 0.1 µM): 4%

COc1ccc(C2Nc3ccccc3C(=O)N2c2ccccc2)cc1Cn1cc([N+](=O)[O-])cn1 (centres undefined)
inhibition of ligand binding (at 10 µM): 29% (inactive) | inhibition of ligand binding (binding inhibition, at 0.1 µM): 12%

CCn1c2ccccc2c2cc(NC(=O)CSc3nnc(-c4ccc(OC)cc4)n3N)ccc21
inhibition of ligand binding (at 10 µM): 53% (inactive) | inhibition of ligand binding (binding inhibition, at 0.1 µM): 17%

CCOc1cccc2cc(-c3cn4cc(C)ccc4n3)c(=O)oc12
inhibition of ligand binding (at 10 µM): 52% (inactive) | inhibition of ligand binding (binding inhibition, at 0.1 µM): 29%

Cc1ccc(NC(=O)CN2C(=O)S/C(=C/c3ccc(-c4cc(C(=O)O)ccc4C)o3)C2=O)cc1C
inhibition of ligand binding (at 10 µM): 50% (inactive) | inhibition of ligand binding (binding inhibition, at 0.1 µM): 39%

CC(C)C1Nc2c(O)cc(Cl)c([N+](=O)[O-])c2C2C=CCC21 (centres undefined)
inhibition of ligand binding (at 10 µM): 40% (inactive) | inhibition of ligand binding (binding inhibition, at 0.1 µM): 16%

COc1ccc(C2Nc3ccccc3C(=O)N2c2ccccc2)cc1CSc1ccccn1 (centres undefined)
inhibition of ligand binding (at 10 µM): 44% (inactive) | inhibition of ligand binding (binding inhibition, at 0.1 µM): 17%
